# Test results as given in PubChem BioAssay (EPA / NIEHS).
# The source made the active and inactive calls. The calls were made as follows: active = hit-call score of the fitted dose curve at least 0.9, where 1 is the maximum; inactive = score below 0.9.
# Assay: ATG_RORE_CIS: Attagene CIS-FACTORIAL HepG2 Assay for human RAR-related Orphan Receptor Element (RORE) (AID 2282959)
# Conditions: HepG2 Attagene cis-factorial RORE reporter, mRNA; actives raise or lower the signal
# Experimental: ATG_CIS is a cell-based, multiplexed-readout assay that uses HepG2, a human liver cell line, with measurements taken at 24 hours after chemical dosing in a 24-well plate.ATG_RORE_CIS is one of 52 assay component(s) measured or calculated from the ATG_CIS assay. It is designed to make measurements of mRNA induction, a form of inducible reporter, as detected with fluorescence intensity signals by Reverse transcription polymerase chain reaction (RT-PCR) and Capillary electrophoresis technology.Data from the assay component ATG_RORE_CIS was analyzed into 1 assay endpoint. This assay endpoint, ATG_RORE_CIS, was analyzed with bidirectional fitting relative to DMSO as the negative control and baseline of activity. Using a type of inducible reporter, measures of mRNA for gain or loss-of-signal activity can be used to understand the reporter gene at the transcription factor-level as they relate to the gene RORA and RORB and RORC. Furthermore, this assay endpoint can be referred to as a primary readout, because this assay has produced multiple assay endpoints where this one serves a reporter gene function. To generalize the intended target to other relatable targets, this assay endpoint is annotated to the nuclear receptor intended target family, where the subfamily is orphan.
# Human liver HepG2 cells are transiently transfected with multiple reporter transcription units (MRTUs) in 6-well plates using FuGene 6 reagent (Roche; 3 ml FuGene/1 mg DNA). The MRTU constructs are regulated by a cis-regulating element (promoter). […] A major difference between the CIS and TRANS system is that in CIS activities of endogenous TFs are measured, whereas the TRANS assay evaluates changes in activities of exogenous, chimeric NR-Gal4 proteins. […] At the end of 24 hour incubation, total RNA was isolated using TriZol reagent (Invitrogen). The isolated RNA is then reverse-transcribed using oligo(dT) primer and Mo-MLV reverse transcriptase (Invitrogen) with DNAse I (Ambion) treatment for 30 min. The one-tenth of the produced cDNA was amplified by PCR using Taq DNA polymerase (Invitrogen) and two reporter sequence-specific primers. The PCR products were fluorescently labeled by primer extension with 6-arboxyfluorescein (6-FAM) 5'-labeled reporter sequence-specific primer (2 min at 95 C, 20 s at 68 C and 10 min at 72 C) and these products were digested with 5U of HpaI (New England Biolabs) for 2h at 37 C. The fragments were purified using Qiaquick PCR columns (Qiagen), analyzed on an ABI 3130xL genetic analyzer (Applied Biosystems) with peak positions identified by using a set of X-rhodamine (ROX)-labeled MapMarker1000 molecular weight standards (BioVentures). The raw capillary electrophoresis data was processed using Attagraph software (Attagene).
SMILES,outcome,AC50
OCCCc1ccccc1,inactive,
CCCCNC(=S)NCCCC,inactive,
COC(=O)C=Cc1ccccc1,inactive,
Cc1ccc2c(c1)CCCN2,inactive,
CCCC1CCCC(=O)O1 (stereo not given),inactive,
CCCCC(CC)COC(=O)/C=C/c1ccc(OC)cc1 (stereo not given),inactive,
COc1ccc(C(=O)c2ccccc2)c(O)c1,,100 µM (active)
CCN1CN(CC)CN(CC)C1,inactive,
Cc1c[nH]c(=O)[nH]c1=O,inactive,
O=C(Oc1ccccc1)c1ccccc1C(=O)Oc1ccccc1,inactive,
CC/C=C\CCOC(=O)c1ccccc1O,inactive,
CCCCCCCO,inactive,
CC(CC(C)C)=NO,inactive,
CC(CC=O)CC(C)(C)C (stereo not given),inactive,
C=CCCCCCCCCOC(C)=O,inactive,
CCCCCOC(=O)CCCCC,inactive,
CC/C=C\C/C=C\C/C=C\CCCCCCCC(=O)OC,,164 µM (active)
CCCCCCCCC(CO)CCCCCC (stereo not given),inactive,
Cc1cc(C)n(CO)n1,inactive,
CC1(C)CC(O)CC(C)(C)N1[O],inactive,

SMILES,outcome,AC50
CCCCCCCCCCCC(C)=O,inactive,
Cn1ccnc1,inactive,
CCCCCCCOC(=O)c1ccc(O)cc1,inactive,
CCCCCCCC(=O)OCC(COC(=O)CCCCCCC)OC(=O)CCCCCCC,inactive,
C=CCCCCCCCCO,inactive,
CC1CCC(C(C)(C)S)C(=O)C1 (stereo not given),inactive,
CCCC=C(C=O)CC,inactive,
Cc1cc(C)c(C=O)c(C)c1,inactive,
CCC(C)N (stereo not given),inactive,
CN(C)c1ccc2nc3ccc(=[N+](C)C)cc-3sc2c1,inactive,
CCCCCCCC(=O)OCC,inactive,
CC=CC(=O)OCC(C)C,inactive,
Nc1cccc(N)n1,inactive,
CC(=O)OC(C)c1ccccc1 (stereo not given),inactive,
C=CCCCCCCCCC=O,inactive,
CCCC(CC)c1ccccc1 (stereo not given),inactive,
Oc1ccc(-c2ccccc2)c(Cl)c1,,33.4 µM (active)
C=C(C)OC(C)=O,inactive,
CCOC(=O)c1ccc(C)cc1,inactive,
CC(C)(C)N,inactive,
